Inconclusive results are not listed. A call without a number means that no potency is given here. Calls of active or inactive are those of the source. The call rests on the fitted dose curve; in most records, active means well fitted curve in the direction sought with a large enough effect; inconclusive means small, poorly fitted or top-dose-only effect, or another doubt; inactive means no such curve, though single readings can be large; an effect the other way counts as inactive or inconclusive.
system: not listed separately; test: qHTS to identify inhibitors of the type 1 interferon - major histocompatibility complex class I in skeletal muscle: primary screen against the NCATS Pharmaceutical Collection (AID 1347407); settings: human skeletal muscle cells, IFN-b-induced MHC-I HiBiT luminescence, 24 h; series mostly up to 45.9 µM;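 further: luminescence of HiBiT knocked into endogenous HLA-B as interferon-induced MHC class I level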; further: potency means the concentration at half of the fitted maximal effect
In short: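 A qHTS format is used: 8-point, 1:5 compound series with 46 uM top final concentration, applied alongside 4 ng/ml IFN-beta to HLA-B*08:01-HiBiT knock-in myoblasts. Luminescence is measured after 24 h treatment.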

| SMILES | Potency |
| --- | --- |
| Cc1sccc1Br | inactive |
| CC(C)=CCC/C(C)=C/CC/C(C)=C/C(=O)OCC(=O)[C@@]1(O)CC[C@H]2[C@@H]3CCC4=CC(=O)C=C[C@]4(C)[C@H]3[C@@H](O)C[C@@]21C | inactive |
| CCCCCOc1ccc(C2SC(=O)NC2=O)cc1OCC (stereo not drawn) | inactive |
| CCc1cc(S(=O)(=O)O)c2cc(C(C)C)cccc1-2 | inactive |
| CN1Cc2cc(C(=O)N3CCC(C4CCNCC4)CC3)ccc2N[C@@H](CC(=O)O)C1=O | inactive |
| O=C(O)C(=O)Nc1cccc(-c2nn[nH]n2)c1 | inactive |
| CC(Oc1c(Cl)cccc1Cl)C1=NCCN1 (stereo not drawn) | inactive |
| CCc1cc2cc(OC)c(OC)cc2c(Cc2ccccc2)n1 | inactive |
| CC1(C)O[C@@H]2C[C@H]3[C@@H]4C[C@H](F)C5=CC(=O)C=C[C@]5(C)[C@@]4(F)[C@@H](O)C[C@]3(C)[C@]2(C(=O)CO)O1 | inactive |
| COC(=O)c1cc(Cl)c(NC(C)=O)cc1OC | inactive |
| Cc1cc(O)c(C)c(C)c1O | inactive |
| O=C(O)c1ccc(OCCN2CCCCC2)cc1 | inactive |
| Nc1c[n+](N2CCOCC2)no1 | inactive |
| Oc1ccc(CCNCCCCCCNCCc2ccccc2)cc1O | inactive |
| CCCC(=O)c1cc(O)c(O)cc1O | inactive |
| CC(C)(C)C1CCC(CC2=C(O)c3ccccc3C(=O)C2=O)CC1 (stereo not drawn) | inactive |
| CC(=O)Nc1ccn(C2COC(COC(=O)c3ccccc3)O2)c(=O)n1 (stereo not drawn) | inactive |
| O=C1CCCc2c(O)cccc21 | inactive |
| O=C1Nc2cc(Cl)ccc2Oc2ccccc21 | inactive |
| CNC(=O)c1cnn(-c2nc(N)c3ncn([C@@H]4O[C@H](CO)[C@@H](O)[C@H]4O)c3n2)c1 | inactive |

| SMILES | Potency |
| --- | --- |
| CC(C)(C)c1nnc(NS(=O)(=O)c2ccccc2)s1 | inactive |
| C[C@H](N)C(=O)N[C@@H](C)C(=O)NC1[C@H]2CN(c3nc4c(cc3F)c(=O)c(C(=O)O)cn4-c3ccc(F)cc3F)C[C@@H]12 (stereo partly drawn) | inactive |
| CC(=O)c1cc2ccccc2s1 | inactive |
| O=C(c1ccccc1)c1ccccc1 | inactive |
| CCCc1c2oc(C(=O)O)cc(=O)c2cc2c(=O)cc(C(=O)O)n(CC)c12 | inactive |
| CC(=O)OCC(=O)Nc1cc(C#N)cc(NC(=O)COC(C)=O)c1Cl | inactive |
| CCCCCOc1ccccc1/C(=C\SC)n1ccnc1 | inactive |
| CC(C)C(=O)Nc1cccc(C(F)(F)F)c1 | inactive |
| O=C(O)Cn1c(=O)n(Cc2ccc(Br)cc2F)c(=O)c2ccc(Cl)cc21 | inactive |
| CC(C)=CCNc1ncnc2c1ncn2[C@@H]1O[C@H](CO)[C@@H](O)[C@H]1O | 7.45 µM (active) |
| N#CSCC(=O)O | inactive |
| CC(=O)Nc1c(I)c(NC(C)=O)c(I)c(C(=O)O)c1I | inactive |
| O=C(O)c1ccccc1Nc1cc(Cl)ccc1C(=O)O | inactive |
| O=C(c1ccco1)N1CCNCC1 | inactive |
| COC(=O)C1=C(C)NC(COC(N)=O)=C(C(=O)OC(C)C)C1c1cccc(Cl)c1Cl (stereo not drawn) | inactive |
| COc1cc(C(=O)OC(COCCC(C)C)CN2CCOCC2)cc(OC)c1OC (stereo not drawn) | inactive |
| C[C@H]1C[C@H]2[C@@H]3CCC4=CC(=O)C=C[C@]4(C)[C@H]3C(=O)C[C@]2(C)[C@@]1(O)C(=O)CO | inactive |
| CC(C)OP(=O)(CP(=O)(OC(C)C)OC(C)C)OC(C)C | inactive |
| CNC[C@H](O)[C@@H](O)[C@H](O)[C@H](O)CO | inactive |
| CCOC(=O)c1ccc(OCCN2C[C@H](O)[C@@H](O)[C@H](O)[C@H]2CO)cc1 | inactive |

system: not listed separately; test: qHTS to identify inhibitors of the type 1 interferon - major histocompatibility complex class I in skeletal muscle: primary screen against the NCATS Mechanism Interrogation Plate v5.0 (MIPE) Libary (AID 1347411); settings: iHSKM cells + IFN-b, HiBiT-tagged MHC-I luminescence, 24 h; series mostly up to 45.8 µM; further: nearly all actives have a fitted effect of over 65% in size
In short: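 Immortalized human myoblasts (C25cl48) with HiBit knocked into endogenous HLA-B*08:01 were stimulated with 4 ng/ml IFN-beta and given compounds in 11-point 1:3 titration from 46 uM. After 24 h at 37 C, lytic HiBiT luminescence was read.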

| SMILES | Potency |
| --- | --- |
| O=C(O)C(=O)Nc1cccc(-c2nn[nH]n2)c1 | inactive |
| CC1(C)O[C@@H]2C[C@H]3[C@@H]4C[C@H](F)C5=CC(=O)C=C[C@]5(C)[C@@]4(F)[C@@H](O)C[C@]3(C)[C@]2(C(=O)CO)O1 | inactive |
| C[C@H]1C[C@H]2[C@@H]3CCC4=CC(=O)C=C[C@]4(C)[C@H]3C(=O)C[C@]2(C)[C@@]1(O)C(=O)CO | inactive |
| CNC[C@H](O)[C@@H](O)[C@H](O)[C@H](O)CO | inactive |

target: Protein phosphatase 1D (Homo sapiens) (UniProt O15297); test: RapidFire Mass Spectrometry qHTS Assay for Modulators of WT P53-Induced Phosphatase 1 (WIP1) (AID 1347424); settings: WIP1 dephosphorylation of phosphopeptide, RapidFire MS; series mostly up to 63 µM;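 further: amount of dephosphorylated VEPPL-S-QETFS peptide product formed by WIP1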; further: potency means the concentration at half of the fitted maximal effect
In short: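 10 nM WIP1 preincubated with compounds 1 hr at room temperature in pH 7.5 Tris buffer with 30 mM MgCl2, 1 mM TCEP; 2 uM VEPPL-pS-QETFS phosphopeptide for 5 min, formic acid quench; dephosphorylated product quantified by RapidFire MS against labelled standard.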

Protein phosphatase 1D (Homo sapiens), sequence (O15297 whole entry, looked up): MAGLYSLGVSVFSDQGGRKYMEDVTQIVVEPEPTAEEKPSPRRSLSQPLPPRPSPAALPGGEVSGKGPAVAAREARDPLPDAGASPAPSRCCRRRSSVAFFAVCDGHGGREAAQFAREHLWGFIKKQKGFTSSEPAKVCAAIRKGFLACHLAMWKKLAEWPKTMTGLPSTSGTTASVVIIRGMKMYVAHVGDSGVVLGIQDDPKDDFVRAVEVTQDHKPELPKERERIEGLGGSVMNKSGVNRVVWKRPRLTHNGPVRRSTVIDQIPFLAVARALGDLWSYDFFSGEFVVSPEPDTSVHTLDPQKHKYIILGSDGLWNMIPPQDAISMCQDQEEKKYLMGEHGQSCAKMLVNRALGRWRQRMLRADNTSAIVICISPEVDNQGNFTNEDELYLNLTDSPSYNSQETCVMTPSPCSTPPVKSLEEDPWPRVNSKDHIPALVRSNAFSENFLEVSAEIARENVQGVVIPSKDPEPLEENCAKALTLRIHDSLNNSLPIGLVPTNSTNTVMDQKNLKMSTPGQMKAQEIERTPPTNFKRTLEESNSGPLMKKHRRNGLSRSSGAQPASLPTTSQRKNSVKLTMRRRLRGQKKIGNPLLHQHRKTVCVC

| SMILES | Potency |
| --- | --- |
| Cc1sccc1Br | inactive |
| CC(C)=CCC/C(C)=C/CC/C(C)=C/C(=O)OCC(=O)[C@@]1(O)CC[C@H]2[C@@H]3CCC4=CC(=O)C=C[C@]4(C)[C@H]3[C@@H](O)C[C@@]21C | inactive |
| CCCCCOc1ccc(C2SC(=O)NC2=O)cc1OCC (stereo not drawn) | 2.51 µM (active) |
| CCc1cc(S(=O)(=O)O)c2cc(C(C)C)cccc1-2 | inactive |
| CN1Cc2cc(C(=O)N3CCC(C4CCNCC4)CC3)ccc2N[C@@H](CC(=O)O)C1=O | inactive |
| O=C(O)C(=O)Nc1cccc(-c2nn[nH]n2)c1 | inactive |
| CC(Oc1c(Cl)cccc1Cl)C1=NCCN1 (stereo not drawn) | inactive |
| CCc1cc2cc(OC)c(OC)cc2c(Cc2ccccc2)n1 | inactive |
| CC1(C)O[C@@H]2C[C@H]3[C@@H]4C[C@H](F)C5=CC(=O)C=C[C@]5(C)[C@@]4(F)[C@@H](O)C[C@]3(C)[C@]2(C(=O)CO)O1 | inactive |
| COC(=O)c1cc(Cl)c(NC(C)=O)cc1OC | inactive |
| Cc1cc(O)c(C)c(C)c1O | inactive |
| O=C(O)c1ccc(OCCN2CCCCC2)cc1 | inactive |
| Nc1c[n+](N2CCOCC2)no1 | inactive |
| Oc1ccc(CCNCCCCCCNCCc2ccccc2)cc1O | inactive |
| CCCC(=O)c1cc(O)c(O)cc1O | 35.5 µM (active) |
| CC(C)(C)C1CCC(CC2=C(O)c3ccccc3C(=O)C2=O)CC1 (stereo not drawn) | inactive |
| CC(=O)Nc1ccn(C2COC(COC(=O)c3ccccc3)O2)c(=O)n1 (stereo not drawn) | inactive |
| O=C1CCCc2c(O)cccc21 | inactive |
| O=C1Nc2cc(Cl)ccc2Oc2ccccc21 | inactive |
| CNC(=O)c1cnn(-c2nc(N)c3ncn([C@@H]4O[C@H](CO)[C@@H](O)[C@H]4O)c3n2)c1 | inactive |

| SMILES | Potency |
| --- | --- |
| CC(C)(C)c1nnc(NS(=O)(=O)c2ccccc2)s1 | inactive |
| C[C@H](N)C(=O)N[C@@H](C)C(=O)NC1[C@H]2CN(c3nc4c(cc3F)c(=O)c(C(=O)O)cn4-c3ccc(F)cc3F)C[C@@H]12 (stereo partly drawn) | inactive |
| CC(=O)c1cc2ccccc2s1 | inactive |
| O=C(c1ccccc1)c1ccccc1 | inactive |
| CCCc1c2oc(C(=O)O)cc(=O)c2cc2c(=O)cc(C(=O)O)n(CC)c12 | inactive |
| CC(=O)OCC(=O)Nc1cc(C#N)cc(NC(=O)COC(C)=O)c1Cl | inactive |
| CCCCCOc1ccccc1/C(=C\SC)n1ccnc1 | inactive |
| CC(C)C(=O)Nc1cccc(C(F)(F)F)c1 | inactive |
| O=C(O)Cn1c(=O)n(Cc2ccc(Br)cc2F)c(=O)c2ccc(Cl)cc21 | inactive |
| CC(C)=CCNc1ncnc2c1ncn2[C@@H]1O[C@H](CO)[C@@H](O)[C@H]1O | inactive |
| N#CSCC(=O)O | inactive |
| CC(=O)Nc1c(I)c(NC(C)=O)c(I)c(C(=O)O)c1I | inactive |
| O=C(O)c1ccccc1Nc1cc(Cl)ccc1C(=O)O | inactive |
| O=C(c1ccco1)N1CCNCC1 | inactive |
| COC(=O)C1=C(C)NC(COC(N)=O)=C(C(=O)OC(C)C)C1c1cccc(Cl)c1Cl (stereo not drawn) | inactive |
| COc1cc(C(=O)OC(COCCC(C)C)CN2CCOCC2)cc(OC)c1OC (stereo not drawn) | inactive |
| CC(C)OP(=O)(CP(=O)(OC(C)C)OC(C)C)OC(C)C | inactive |
| CNC[C@H](O)[C@@H](O)[C@H](O)[C@H](O)CO | inactive |
| CCOC(=O)c1ccc(OCCN2C[C@H](O)[C@@H](O)[C@H](O)[C@H]2CO)cc1 | inactive |
